# Assay outcomes: PubChem BioAssay, National Center for Advancing Translational Sciences (NCATS)
# D2 ag-1: agonists of human D2 dopamine receptor (beta-arrestin); AID 624465; 360,000 compounds, 0.084% hits; activation, % (no concentration beside the values); DiscoveRx PathHunter D2 beta-arrestin, luminescence, 90 min; 100% = 57 uM dopamine signal; P14416; in the data active = activation above about 40%; inconclusive = between about 15% and that limit
# Target sequence (P14416 whole entry, looked up): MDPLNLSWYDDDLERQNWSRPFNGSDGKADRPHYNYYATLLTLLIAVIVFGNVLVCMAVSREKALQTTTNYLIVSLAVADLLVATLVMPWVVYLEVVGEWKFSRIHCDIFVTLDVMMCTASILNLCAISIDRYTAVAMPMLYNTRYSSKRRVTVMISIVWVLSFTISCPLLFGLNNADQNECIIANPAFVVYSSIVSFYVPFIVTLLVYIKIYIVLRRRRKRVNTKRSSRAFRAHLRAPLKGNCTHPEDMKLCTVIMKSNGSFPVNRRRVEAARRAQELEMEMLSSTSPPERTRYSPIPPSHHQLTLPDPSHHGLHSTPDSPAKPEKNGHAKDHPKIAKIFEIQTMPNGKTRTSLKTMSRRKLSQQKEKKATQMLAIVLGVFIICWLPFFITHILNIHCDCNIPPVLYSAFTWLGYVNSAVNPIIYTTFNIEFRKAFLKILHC
#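 Agonist mode: compounds alone added to overnight-plated D2 PathHunter cells for 90 min at 37 C, with 57 uM final dopamine (EC100) defining full response. Beta-arrestin recruitment detected by chemiluminescent reagent, read after 1 h at ambient temperature.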
# D2 PAM-1: D2 dopamine receptor (human) potentiation. P14416. HEK293 T-REx D2, calcium flux, EC20 dopamine potentiation. potentiation, % at 10 µM. 340,000 compounds, 0.34% hits. AID 485347;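 active = potentiation over 3 SD above the plate norm, cut at about 30% in these data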; note: 0% is about no effect
#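 Primary screen. Calcium kinetics in induced HEK293 T-REx D2 cells: compound pre-addition 180 s, EC20 dopamine, 180 s more.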
# D2 ag-2: agonists of human D2 dopamine receptor; P14416; HEK293 T-REx D2 cells, calcium flux agonist mode; activation, % at 2 µM; 340,000 compounds, 0.53% hits;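 active = activation over 3 SD above normal in the single-dose calcium agonist read, cut at about 30% in these data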; note: 0% is about no effect
#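 Tetracycline-induced HEK293 Trex cells with D2 receptor force-coupled to calcium signaling, plated overnight at 30 C and loaded with no-wash calcium dye. Calcium flux read kinetically for 180 s after compound addition; responses flag agonists.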
# D2 antag: antagonists of human D2 dopamine receptor | HEK293 TREx D2 cells, calcium flux, dopamine EC80 | 340,000 compounds, 2% hits | inhibition, % at 10 µM | P14416; in the data active = inhibition above about 30%; inactive = below that, where a call was filed; note: 0% is about no effect
#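 HEK293 T-REx D2 cells, tet-induced, calcium dye no-wash. Cpd pintool add, 180 s kinetic, then EC80 DA, 180 s kinetic. Ca flux read.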
# D2 PAM-2: positive allosteric modulators of human D2 dopamine receptor. P14416. DiscoveRx D2 beta-arrestin cells, luminescence, 90 min; 100% = 57 uM dopamine signal. potentiation, % (concentration not given with the values). 360,000 compounds, 0.23% hits. AID 624464; in the data active = potentiation above about 50%; inconclusive = mostly about 30% to 49%
#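 PathHunter D2 cells, attached overnight at 37 deg C, received compound in DMSO plus dopamine at EC20 (50 nM final) for 90 min at 37 deg C. Beta-arrestin recruitment was read as luminescence after 1 h with detection reagent at ambient temperature.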
# * = called active by the depositor; ? = inconclusive; . = no result given. In the library only some 2.4% were active in any assay of this set; here they are far more common.
SMILES,D2 ag-1,D2 PAM-1,D2 ag-2,D2 antag,D2 PAM-2
CCN1CCc2nc(N)oc2CC1,-1,11,0,-2,4
CN1CCC/C1=C/C=C1\SC(=S)NC1=O,-6,6,50*,8,-31
Cc1cc2n(n1)C(c1ccccc1)CC(c1ccc(Br)cc1)=N2 (stereo not given),6,-2,8,52*,10
CC(OC(=O)/C=C/c1ccccc1)C(=O)N1CCc2ccccc21 (stereo not given),1,-4,.,30*,-3
COc1cc(/C=C2\CC/C(=C\c3ccc(OCCO)c(OC)c3)C2=O)ccc1OCCO,10,21,76*,0,9
CC(C)CNC(=O)COC(=O)c1ccc([N+](=O)[O-])cc1Cl,3,0,-1,-6,57*
CC(NC(=O)COC(=O)CCc1ccccc1)c1ccccc1 (stereo not given),-2,-25,-1,35*,-9
Cc1ccc(F)cc1NC(=O)Cn1c(C)cc(C)c(C#N)c1=O,.,3,-4,.,.
COc1ccc(/C=N/NC(=O)c2nn(-c3ccc(C)c(C)c3)c(=O)c3ccccc23)cc1,-4,7,1,45*,5
Cc1cccc(-c2cc(C(=O)O)c3c(-c4ccc(F)cc4)[nH]nc3n2)c1,.,1,-1,.,.
COc1ccc(N2CCN(C(=O)c3ccc(-c4nc(COc5ccccc5)c(C)o4)cc3)CC2)cc1,.,-1,2,.,.
CN1CCN(/C=N/c2sc3c(c2C#N)CCCCC3)CC1,-1,1,-1,-15,-26
CCCn1c(SCC(=O)N2CCc3ccccc32)nnc1-c1ccco1,-3,2,1,-10,-8
CCn1c(SC(C)C(=O)NCC2CCCO2)nc2ccccc21 (stereo not given),-1,-5,-2,31*,-16
CN1C(=O)N(CC(=O)N2CCN(S(=O)(=O)Cc3ccccc3)CC2)C(=O)C12CCCCC2,-1,12,1,2,-6
O=[N+]([O-])c1ccc(C=CC=Cc2ccccc2)cc1,1,.,.,.,-4
Cc1ccc(C(=O)Nc2c(C(=O)N3CCOCC3)cnn2-c2ccccc2)cc1,-3,33*,-1,-31,-8
CCc1ccc(NC(=O)C(=O)NNC(=O)c2ccc(OC)cc2)cc1,-5,-14,1,43*,-1
O=c1[nH]c(NNC(=S)NC2CCCCC2)nc2c1C1(CCCC1)Cc1ccccc1-2,-1,14,-2,38*,-2
CCOc1ccc(NC(=O)CCS(=O)(=O)c2cccc3nonc23)cc1,.,7,0,.,.
CCCn1c(SCC(=O)NCCc2ccccc2)nnc1-c1cccnc1,-1,.,.,.,-20
CCOC(=O)c1cc(-c2ccccc2)n(-c2cccc(C(=O)N(C)c3ccc(C)cc3)c2)c1C,.,4,1,.,.
S=C(NCc1ccc2c(c1)OCO2)NC1CCN(Cc2ccccc2)CC1,-2,-46,2,103*,-10
Cc1ccc(NC(=O)CN2CCCCCC2)cc1Br,0,-31,4,42*,-7
O=C(C1CCN(S(=O)(=O)c2ccccc2)CC1)N1CCN(c2ccccc2F)CC1,-2,10,-1,32*,-3
SMILES,D2 ag-1,D2 PAM-1,D2 ag-2,D2 antag,D2 PAM-2
CCOC(=O)/C(=C\c1ccc(OC)c(OC)c1)C(=O)c1cccnc1,-2,40*,3,2,-5
Cc1ccc(C(=O)N2CCN(CCc3ccncc3)CC2)cc1,.,-39,2,.,.
O=C(CC1SC(N2CCCCC2)=NC1=O)Nc1cccc(C(F)(F)F)c1 (stereo not given),2,-29,-1,79*,-44
COc1ccc(NC(=O)c2c(F)cccc2Cl)cc1S(=O)(=O)N1CCOCC1,1,.,.,.,-29
CCN1CCc2c(sc(NC(=O)Cc3ccccc3)c2C(N)=O)C1,-6,-23,0,8,-15
CCN1CCC[C@H]1CNC(=O)c1c(O)c(Cl)cc(Cl)c1OC,-7,-27,-2,76*,-27
COCCn1c(=O)[nH]c2cc(C(=O)NCCN3CCN(c4ccccc4F)CC3)ccc2c1=O,?,-21,83*,96*,18
CCCN(CCC)C(=O)c1c2c(nc3ccccc13)C(=O)N(C1CCCCC1)C2,.,0,0,.,.
CCn1c(CC(=O)Nc2ccc(F)cc2)nnc1SCC(=O)Nc1nncs1,2,.,1,-19,-10
CN1CCN(NC(=O)CSc2ccc(Cl)cc2Cl)CC1,-2,3,0,46*,-4
COc1ccc2ccccc2c1/C=N/NC(=O)c1nnn(-c2nonc2N)c1CN(C)C,1,13,-1,-3,-7
COc1cccc(C(=O)Nc2ccccc2-c2nnc(-c3cc(OC)ccc3Br)o2)c1,.,-3,0,.,.
CN(C(=O)/C=C/c1ccccc1)C1CCCCC1,-20,.,.,.,-12
CC(C)(C)c1ccc(CN(Cc2ccco2)c2cnc(S(C)(=O)=O)nc2C(=O)Nc2ccc(F)cc2)cc1,.,11,.,.,.
Cc1ccc(C(=O)NC2CC3CCCC(C2)N3Cc2ccccc2)cc1 (stereo not given),-1,-29,1,4,-34
CCOc1ccc(C(=O)NNC(=O)CN2C(=O)NC3(CCCC3)C2=O)cc1,-4,-11,0,42*,3
O=C(Nc1cccc(Cl)c1)c1ccc(NCCCN2CCOCC2)c([N+](=O)[O-])c1,-2,3,-2,-10,-34
CCOC(=O)c1c(NC(=O)CC)sc2c1CCN(Cc1ccccc1)C2,-6,5,8,-13,-17
COc1cc(OC)cc(C(=O)Nc2ccc(-n3cnnn3)c(C)c2)c1,-3,3,-2,38*,4
CCN1C(=O)/C(=C/C=C2/Sc3ccc4ccccc4c3N2CCO)SC1=S,-2,-1,0,6,-4
CCc1cccc(NC(=O)C2CCN(S(=O)(=O)c3ccc4c(c3)CC(C)N4C(C)=O)CC2)c1 (stereo not given),-5,9,0,70*,-1
COc1ccc(/C=C\C(=O)NCC(=O)N/N=C/c2ccc(O)cc2O)cc1,-4,-16,-2,-10,-22
Cc1nn(CC(=O)NCCCc2ccccc2)c(=O)c2cc3occc3n12,3,-12,0,32*,-7
Cc1c(Nc2nc3ccccc3n3c(C)nnc23)cccc1C(=O)O,.,-8,1,.,.
COc1ccccc1/C=C\C(=O)NCC(=O)N/N=C/c1cccc(OC)c1O,0,-23,-1,49*,-35
O=c1cc(N2CCN(Cc3ccccc3)CC2)[nH]c(=O)n1-c1ccc(Br)cc1,-1,0,1,38*,-4
CC1CN(c2ncnc3c2cnn3-c2ccc(Cl)cc2)CC(C)O1 (stereo not given),0,22,-1,31*,0
